Test results reported in PubChem BioAssay (NCI).
Values joined by “and” are separate entries in the source; they are usually repeats but may differ in a detail not shown here. Equal values may be shown once. Compounds without any hit were thinned out: in the full panel of roughly 83,000, 20% have a hit.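 Percent growth is the endpoint: 0 to 100 indicates growth inhibition (40 means 60% inhibition), 0 means no net growth, and negative values indicate cell death.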 Active and inactive are the calls of the source. The calls were made as follows: active = growth percent below 10; inactive = the rest.

Legend:
Test in all cases: NCI-60 one-dose screen, 48 h (100 = growth as untreated, 0 = no growth, -100 = all killed)
Conditions in all cases: 10 µM unless noted
DU-145 prostate = test system: DU-145 prostate
K-562 leukemia = test system: K-562 leukemia
MALME-3M melanoma = test system: MALME-3M melanoma
MDA-MB-231 breast = test system: MDA-MB-231 breast
RXF 393 renal = test system: RXF 393 renal
SF-268 CNS = test system: SF-268 CNS
SF-295 CNS = test system: SF-295 CNS
SF-539 CNS = test system: SF-539 CNS
UACC-257 melanoma = test system: UACC-257 melanoma
M14 melanoma = test system: M14 melanoma

Measured: growth

COc1ccc(-c2c(C(N)=O)c(N)n(Cc3nc4ccccc4[nH]3)c(=O)c2C#N)c(OC)c1
inactive: DU-145 prostate 112% | K-562 leukemia 101% | MALME-3M melanoma 93.2% | MDA-MB-231 breast 92.1% | RXF 393 renal 117% | SF-268 CNS 102% | SF-295 CNS 104% | SF-539 CNS 97.9% | UACC-257 melanoma 112% | M14 melanoma 102%

Cc1ccc(C(=O)CSc2nc3ccccc3c(=O)n2C)cc1
inactive: DU-145 prostate 95.3% | K-562 leukemia 68.8% | MALME-3M melanoma 107% | MDA-MB-231 breast 80% | RXF 393 renal 101% | SF-268 CNS 94.5% | SF-295 CNS 88.6% | SF-539 CNS 93.4% | UACC-257 melanoma 93.2% | M14 melanoma 94.3%

C#CCOc1cccc(/C(N)=N/C(N)=N/c2nc3ccccc3s2)c1
inactive: DU-145 prostate 97.4% | K-562 leukemia 82.2% | MALME-3M melanoma 111% | MDA-MB-231 breast 81.9% | RXF 393 renal 116% | SF-268 CNS 100% | SF-295 CNS 31.2% | SF-539 CNS 105% | UACC-257 melanoma 107% | M14 melanoma 95.8%

CN1CCN(Cc2ccc(NC(=O)c3cncc(C#Cc4cnc5ccc(O[C@@H]6CCOC6)nn45)c3)cc2C(F)(F)F)CC1
active: DU-145 prostate -91.1% | K-562 leukemia -12.6% | MALME-3M melanoma -89.6% | MDA-MB-231 breast -73.2% | RXF 393 renal -79.1% | SF-268 CNS -68.3% | SF-295 CNS -88.5% | SF-539 CNS -89% | UACC-257 melanoma -74.6% | M14 melanoma -86.3%

Cc1ccc2c(n1)C(=O)C(Cl)=C(Nc1ccc(C)c(C)c1)C2=O
inactive: MALME-3M melanoma 85.4% | MDA-MB-231 breast 49.3% | RXF 393 renal 85.7% | SF-268 CNS 79.1% | SF-295 CNS 44.7% | SF-539 CNS 59.9% | UACC-257 melanoma 16% | M14 melanoma 42.5%
active: DU-145 prostate 6.17% | K-562 leukemia 4.14%

Cn1cc(-c2nn3cc(-c4ccncc4)nc3s2)c2cc(Br)ccc21
active: K-562 leukemia 4.34%
inactive: DU-145 prostate 75.1% | MALME-3M melanoma 56.8% | MDA-MB-231 breast 78.5% | RXF 393 renal 65.4% | SF-268 CNS 68.8% | SF-295 CNS 38.5% | SF-539 CNS 80.4% | UACC-257 melanoma 98.3% | M14 melanoma 52%

C/C=C/CC(C)C(O)[C@H](NC(=O)[C@@H]1CCCN1C(=O)[C@](C)(CC)NC(=O)CCCCCCCCC)C(=O)N[C@@](C)(CC)C(=O)N[C@@H](CCC(N)=O)C(=O)N[C@H](CCC(N)=O)C(=O)NC(C)(C)C(=O)NC(C)(C)C(=O)N[C@@H](CCC(N)=O)C(=O)N[C@H](CC(C)C)C(=O)N[C@H](CO)CC(C)C (stereo not given in full)
39.5% (inactive) and -100% (active): SF-539 CNS
20.8% (inactive) and -63.8% (active): SF-268 CNS
inactive: K-562 leukemia 14.5% and 10.4%
21.1% (inactive) and -71.1% (active): UACC-257 melanoma
54.7% (inactive) and -71.4% (active): M14 melanoma
29.9% (inactive) and -95.9% (active): MALME-3M melanoma
63.4% (inactive) and -96% (active): MDA-MB-231 breast
active: DU-145 prostate -21.7% and -48.7% | RXF 393 renal 0.95% and -63%
11.3% (inactive) and -81.6% (active): SF-295 CNS

CC(O)c1cccc(/C(N)=N/C(N)=N/c2nc3ccccc3s2)c1 (stereo not given)
inactive: DU-145 prostate 96.8% | K-562 leukemia 72% | MALME-3M melanoma 97% | MDA-MB-231 breast 94.9% | RXF 393 renal 104% | SF-268 CNS 94.3% | SF-295 CNS 86.7% | SF-539 CNS 96.8% | UACC-257 melanoma 103% | M14 melanoma 94.4%

Cc1ccc2c(n1)C(=O)C(Cl)=C(Nc1cccc(C(=O)OC(C)(C)C)c1)C2=O
inactive: DU-145 prostate 94.8% | MALME-3M melanoma 127% | MDA-MB-231 breast 74.4% | RXF 393 renal 84.3% | SF-268 CNS 93.4% | SF-295 CNS 104% | SF-539 CNS 105% | UACC-257 melanoma 72.3% | M14 melanoma 96.5%
active: K-562 leukemia -18.1%

C/C(CC1(O)C(=O)Nc2ccccc21)=N\O (stereo not given)
inactive: DU-145 prostate 109% | K-562 leukemia 99.6% | MALME-3M melanoma 96.2% | MDA-MB-231 breast 94.8% | RXF 393 renal 103% | SF-268 CNS 98.3% | SF-295 CNS 98.6% | SF-539 CNS 94.7% | UACC-257 melanoma 105% | M14 melanoma 97.9%

O=C(Nc1ccccc1)Nc1nc2ccc([N+](=O)[O-])cc2[nH]1
inactive: DU-145 prostate 56.3% | K-562 leukemia 43.4% | MALME-3M melanoma 40.1% | MDA-MB-231 breast 74.9% | RXF 393 renal 60% | SF-268 CNS 71.5% | SF-295 CNS 66.3% | SF-539 CNS 61.7% | UACC-257 melanoma 57.4% | M14 melanoma 58.2%

COC(=O)c1cccc(NC2=CC(=O)C(C)=C(C)C2=O)c1
inactive: DU-145 prostate 108% | K-562 leukemia 69.3% | MALME-3M melanoma 97.9% | MDA-MB-231 breast 76.4% | RXF 393 renal 94.2% | SF-268 CNS 97.3% | SF-295 CNS 115% | SF-539 CNS 97.2% | UACC-257 melanoma 86.9% | M14 melanoma 108%

O=C1[C@@H]2Cc3c([nH]c4ccccc34)[C@@H](c3ccc(Cl)cc3)N2C(=O)CN1C1CCN(Cc2ccccc2)CC1
inactive: DU-145 prostate 57.5% | MALME-3M melanoma 79.6% | MDA-MB-231 breast 64.2% | RXF 393 renal 50.3% | SF-268 CNS 48% | SF-295 CNS 85.2% | SF-539 CNS 72.7% | UACC-257 melanoma 75.8%
active: K-562 leukemia 3.54% | M14 melanoma 7.82%

C#Cc1cc(C(=O)Nc2ccc(CNCCN3CCOCC3)c(C(F)(F)F)c2)ccc1C
inactive: DU-145 prostate 97% | K-562 leukemia 67.1% | MALME-3M melanoma 92.1% | MDA-MB-231 breast 90.3% | RXF 393 renal 74.7% | SF-268 CNS 86.3% | SF-295 CNS 99.6% | SF-539 CNS 93.6% | UACC-257 melanoma 98.6% | M14 melanoma 101%

C#CCOc1ccccc1C(OC(=O)c1ccccc1)C(=O)NC(C)(C)C(C)(C)C (stereo not given)
inactive: DU-145 prostate 108% | K-562 leukemia 78.3% | MALME-3M melanoma 76.4% | MDA-MB-231 breast 80.8% | RXF 393 renal 74.6% | SF-268 CNS 93.5% | SF-295 CNS 70.3% | SF-539 CNS 102% | UACC-257 melanoma 81.6% | M14 melanoma 89.4%

CC(=C(c1ccc(OCCN2CCCC2)cc1)c1ccc(OCCN2CCCC2)cc1)c1ccc(Cl)cc1
inactive: DU-145 prostate 25.8%
active: K-562 leukemia -43.6% | MALME-3M melanoma -85.9% | MDA-MB-231 breast -68.1% | RXF 393 renal -74.7% | SF-268 CNS -23.1% | SF-295 CNS -63.7% | SF-539 CNS -87.1% | UACC-257 melanoma -73.6% | M14 melanoma -84.5%

CC1=C(SCC(=O)OCCCCCC(C)C)C(=O)c2ccccc2C1=O
inactive: DU-145 prostate 109% | K-562 leukemia 81.1% | MALME-3M melanoma 116% | MDA-MB-231 breast 83.5% | RXF 393 renal 94.2% | SF-268 CNS 96.4% | SF-295 CNS 101% | SF-539 CNS 88.8% | UACC-257 melanoma 104% | M14 melanoma 96.8%

Cn1cc(-c2nnc(N)nc2-c2c[nH]c3ccc(F)cc23)c2cc(Br)ccc21
active: K-562 leukemia 6.36% | RXF 393 renal -12.7% | SF-295 CNS 9.61% | SF-539 CNS 7.43% | M14 melanoma -6.09%
inactive: DU-145 prostate 37.8% | MALME-3M melanoma 41.7% | MDA-MB-231 breast 47.3% | SF-268 CNS 39.7% | UACC-257 melanoma 50.9%

COc1ccc(-c2cnc(NC(=O)CCCCCCNC(=O)C(O)(O)C(F)(F)F)s2)cc1
active: DU-145 prostate -8.16% | RXF 393 renal -48% | SF-268 CNS 2% | SF-295 CNS -44.2%
inactive: K-562 leukemia 14.4% | MALME-3M melanoma 11% | MDA-MB-231 breast 17% | SF-539 CNS 12% | UACC-257 melanoma 18.3% | M14 melanoma 14.4%

CNC(=O)c1cc(Oc2ccc3c(c2)sc2nc(-c4ccc(N(C)C)cc4)cn23)ccn1
inactive: DU-145 prostate 20.2% | K-562 leukemia 11.8% | MALME-3M melanoma 57.5% | MDA-MB-231 breast 15.9% | RXF 393 renal 13.9% | SF-268 CNS 45.7% | UACC-257 melanoma 78.8% | M14 melanoma 19.1%
active: SF-295 CNS 8.54% | SF-539 CNS -14%

N#Cc1cccc(-c2cc(-c3ccc4c(c3)OCCO4)[nH]n2)c1
inactive: DU-145 prostate 34.7% | K-562 leukemia 13.6% | MALME-3M melanoma 36.1% | MDA-MB-231 breast 42% | RXF 393 renal 32.4% | SF-268 CNS 61% | SF-295 CNS 27.1% | SF-539 CNS 25% | UACC-257 melanoma 71.1%
active: M14 melanoma 7.59%

COc1cc2oc(-c3cccc(NC(=O)c4cccc([N+](=O)[O-])c4)c3)cc(=O)c2c(OC)c1OC
inactive: DU-145 prostate 66.9% | K-562 leukemia 60.3% | MALME-3M melanoma 33.7% | MDA-MB-231 breast 41% | RXF 393 renal 36.4% | SF-268 CNS 43.2% | SF-295 CNS 79.8% | UACC-257 melanoma 88.2% | M14 melanoma 83.8%
active: SF-539 CNS -8.95%

O=S1SC(c2ccccc2)=NN1c1cc(F)cc(F)c1 (stereo not given)
inactive: DU-145 prostate 57.2% | K-562 leukemia 22.5% | MALME-3M melanoma 75.5% | MDA-MB-231 breast 69.4% | RXF 393 renal 52.2% | SF-268 CNS 54.3% | SF-295 CNS 52.1% | SF-539 CNS 60.6% | UACC-257 melanoma 69.3% | M14 melanoma 20.6%

O=C(/C=C/c1ccc(F)cc1)Nc1cccc2cccnc12
inactive: DU-145 prostate 107% | K-562 leukemia 101% | MALME-3M melanoma 100% | MDA-MB-231 breast 100% | RXF 393 renal 110% | SF-268 CNS 104% | SF-295 CNS 111% | SF-539 CNS 102% | UACC-257 melanoma 114% | M14 melanoma 98.5%

CSc1ccc(/C(=N/N=C(N)N)c2ccc(F)cc2)cc1
inactive: DU-145 prostate 20.9% | MALME-3M melanoma 90.4% | MDA-MB-231 breast 24.2% | SF-268 CNS 36.3% | SF-295 CNS 11.8% | SF-539 CNS 10.4% | UACC-257 melanoma 66.1%
active: K-562 leukemia 0.0764% | RXF 393 renal -4.77% | M14 melanoma 3.79%

COc1ccccc1/C=C1\Oc2ccc(O)c(O)c2C1=O
inactive: DU-145 prostate 98.4% | K-562 leukemia 95.6% | MALME-3M melanoma 102% | MDA-MB-231 breast 94.9% | RXF 393 renal 90.2% | SF-268 CNS 102% | SF-295 CNS 112% | SF-539 CNS 91.8% | UACC-257 melanoma 101% | M14 melanoma 95.4%
